Results from PubChem BioAssay AID2429 (National Center for Advancing Translational Sciences (NCATS), 2010).
The list shows a part of the results. Calls of active or inactive are those of the source. Calls come from the whole dose curve.

Biological target: 15-hydroxyprostaglandin dehydrogenase [NAD(+)] (Homo sapiens) (UniProt P15428)
Test: Confirmation qHTS Assay for Inhibitors of HPGD (15-Hydroxyprostaglandin Dehydrogenase)
Conditions: recombinant HPGD, NADH fluorescence, PGE2 substrate
Excerpt: Assay Overview: Human 15-Hydroxyprostaglandin dehydrogenase (HPGD) catalyzes the inactivation of prostaglandin E2, and plays a major role in cancer biology by antagonizing the oncogenic potential of cyclooxygenase type 2 (COX2). Assays are available, based on absorbance/fluorescence increase of NADH with the substrate 15-OH prostaglandin E2. Inhibition of HPGD activity was screened by utilizing prostaglandin as an electron donor and NAD+ as an electron acceptor/cofactor. An increase in the fluorescence intensity due to conversion of NAD+ to NADH was used to measure the enzyme activity. This assay is a confirmation screen of primary qHTS protocol (See AID 894). References 1. Myung SJ, Rerko RM, Yan M, Platzer P, Guda K, Dotson A, Lawrence E, Dannenberg AJ, Lovgren AK, Luo G, Pretlow TP, Newman RA, Willis J, Dawson D, Markowitz SD. 15-Hydroxyprostaglandin dehydrogenase is an in vivo suppressor of colon tumorigenesis. Proc Natl Acad Sci U S A. 2006 Aug 8;103(32):12098-102. 2. Yan M, Rerko RM, Platzer P, Dawson D, Willis J, Tong M, Lawrence E, Lutterbaugh J, Lu S, Willson JK, Luo G, Hensold J, Tai HH, Wilson K, Markowitz SD. 15-Hydroxyprostaglandin dehydrogenase, a COX-2 oncogene antagonist, is a TGF-beta-induced suppressor of human gastrointestinal cancers. Proc Natl Acad Sci U S A. 2004 Dec 14;101(50):17468-73. 3. Yang L, Amann JM, Kikuchi T, Porta R, Guix M, Gonzalez A, Park KH, Billheimer D, Arteaga CL, Tai HH, Dubois R, Carbone DP, Johnson DH. Inhibition of Epidermal Growth Factor Receptor Signaling Elevates 15-Hydroxyprostaglandin Dehydrogenase in Non-Small-Cell Lung Cancer. Cancer Res. 2007 Jun 15;67(12):5587-5593. NIH Chemical Genomics Center [NCGC] Structural Genomics Consortium [SGC]
Buffer: 50 mM Tris-HCl, 0.01% Tween 20, pH 8. Enzyme Buffer: 50 mM Tris-HCl, 0.5 mM NAD+ and 0.01% Tween 20, pH 8. Reagents/Controls: Buffer in columns 3 and 4 as negative control (no enzyme). Substrate/cofactor solution: 1 mM NAD+ and 30 uM prostaglandin (Sigma, prostaglandin E2, # P5640) final concentrations dispensed throughout the plate. Enzyme: 20 nM HPGD final concentration in columns 1, 2, 5-48. Column 1 and 2 is neutral (100% activity). A titration of control inhibitor GW5074 (G6416 Sigma-Aldrich, St. Louis, MO) top concentration 10 mM in DMSO, then 1:2 dilution for a total of 16 concentrations in duplicate) was pin-transferred into column 2. Assay Steps: Three uL of enzyme were dispensed to 1536-well Greiner black solid bottom plates. Compounds and control inhibitor (23 nL) were transferred via Kalypsys PinTool. The plates were incubated for 15 min at room temperature, and then 1 uL of substrate/cofactor solution was added to start the reaction. The plates were immediately transferred to and read 5 times every 30 seconds on ViewLux High-throughput CCD imager (Perkin-Elmer) using 360 nm excitation and 450 nm emission fluorescence protocol. The fluorescence intensity difference between the last and the first time points was used to compute reaction progress.

15-hydroxyprostaglandin dehydrogenase [NAD(+)] (Homo sapiens), sequence (P15428 whole entry, looked up): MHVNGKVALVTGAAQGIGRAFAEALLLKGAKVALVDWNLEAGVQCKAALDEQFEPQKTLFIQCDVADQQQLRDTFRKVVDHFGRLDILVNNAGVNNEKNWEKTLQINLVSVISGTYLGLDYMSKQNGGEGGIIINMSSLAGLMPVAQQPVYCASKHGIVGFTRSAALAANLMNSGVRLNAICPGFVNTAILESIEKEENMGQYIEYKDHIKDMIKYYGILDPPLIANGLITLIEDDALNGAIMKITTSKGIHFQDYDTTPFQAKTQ

Potency, active:
CN(c1ccc(C(=O)N2CCc3ccccc3C2)cc1)S(C)(=O)=O 14.1 µM
O=C(c1ccc(CSc2ccccc2)cc1)N1CCCCCC1 0.224 µM
CC1CCN(C(=O)c2cc3nc(C4CC4)cc(C(F)(F)F)n3n2)CC1 3.98 µM
Cc1ccnc(-n2sc3ccccc3c2=O)n1 3.16 µM
CC1CCN(C(=O)c2ccc(CSc3ccc(Cl)cc3)cc2)CC1 0.631 µM
